Assay results taken from PubChem BioAssay (NCATS).
Inconclusive results are not listed. The source made the active and inactive calls. Calls come from the whole dose curve; as a rule, active = well fitted curve in the direction sought with a large enough effect; inconclusive = small, poorly fitted or top-dose-only effect, or another doubt; inactive = no such curve, though single readings can be large; an effect the other way counts as inactive or inconclusive.

Tests used:
[1] = tested on: Zika virus NS2B-NS3 protease (linked construct); assay: Confirmatory screen NINDS AMC qHTS for Zika virus inhibitors (AID 1347152); note: nearly all actives have a fitted effect of over 70% in size; note: potency is the fitted concentration of half-maximal effect
Procedure, shortened: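 Linked NS2B-NS3 1 nM, Tris pH 8.0/0.01% Tween 20; cpd 15 min RT dark; + Nle-KRR-AMC 10 µM (Km 18.3 µM); read 0 and 15 min, 340/450 nm; %inh vs controls, 4-param Hill.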

[2] = tested on: Zika virus NS2B-NS3 protease (unlinked complex); assay: Confirmatory screen GU AMC qHTS for Zika virus inhibitors (AID 1347153);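 note: enzyme at 25 nM with substrate at 10 µM below its Km of 18.3 µM; potency is the fitted concentration of half-maximal effect; nearly all actives have a fitted effect of over 70% in size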
Procedure, shortened: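 Fluorescence change (ex 340/em 450 nm) over 15 min, ~20% substrate conversion, normalized to no-inhibitor and no-enzyme controls, then Hill-fitted. Unlinked protease at 25 nM; AMC peptide 10 µM.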

[3] = Confirmatory screen GU Rhodamine qHTS for Zika virus inhibitors qHTS (AID 1347157); note: potency is the fitted concentration of half-maximal effect; nearly all actives have a fitted effect of over 70% in size
Procedure, shortened: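 Percent inhibition derives from the 15-min fluorescence change (ex 480, em 540 nm), normalized to no-enzyme and no-inhibitor wells. Reactions contained 25 nM NS2B-NS3 complex and 1.5 microM substrate in 10 mM Tris-HCl pH 8.0.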

[4] = ZIKV-mCherry secondary qHTS for Zika virus inhibitors (AID 1347158); note: potency is the fitted concentration of half-maximal effect
Procedure, shortened: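 This orthogonal imaging screen measured ZIKV-mCherry infection of Vero cells exposed to compound, MOI 1, 48-72 h. Percent infection came from segmented nuclei scored mCherry-positive above 3 SD of negative controls.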

[5] = tested on: Zika virus NS2B-NS3 protease (unlinked complex); assay: Primary screen GU Rhodamine qHTS for Zika virus inhibitors: Unlinked NS2B-NS3 protease assay (AID 1347159); note: nearly all actives have a fitted effect of over 60% in size; note: potency is the fitted concentration of half-maximal effect
Procedure, shortened: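 Enzyme 25 nM in Tris-HCl pH 8.0 + 0.01% Tween 20; compounds up to 114 microM, 15 min RT dark; + Rhod110 substrate 1.5 microM; read t0 and 15 min; delta fluorescence → % inhibition → 4-parameter Hill fit.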

[6] = tested on: Zika virus NS2B-NS3 protease (linked construct); assay: Primary screen NINDS Rhodamine qHTS for Zika virus inhibitors (AID 1347160); note: nearly all actives have a fitted effect of over 55% in size; note: potency is the fitted concentration of half-maximal effect
Procedure, shortened: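 Enzyme (25 nM, linked NS2B-NS3) was preincubated 15 min with compound in 10 mM Tris-HCl pH 8.0, 0.01% Tween 20. Rhodamine110 substrate (1.5 microM) was then added and fluorescence read at start and after 15 min.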

[7] = Confirmatory screen NINDS Rhodamine qHTS for Zika virus inhibitors (AID 1347161); note: potency is the fitted concentration of half-maximal effect; nearly all actives have a fitted effect of over 60% in size
Procedure, shortened: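 Percent inhibition, normalized to uninhibited and enzyme-free controls, is fitted to a 4-parameter Hill equation. Fluorescence change comes from a 15-min cleavage of 1.5 microM bis-peptide Rhodamine110 substrate by 25 nM linked NS2B-NS3 at room temperature.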

[8] = tested on: Zika virus NS2B-NS3 protease (linked); assay: 384 well plate NINDS AMC confirmatory qHTS for Zika virus inhibitors (AID 1347163); note: nearly all actives have a fitted effect of over 50% in size; note: potency is the fitted concentration of half-maximal effect
Procedure, shortened: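 Enzyme (5, 30 or 60 nM final) first met test compounds for ~15 min. The AMC-tagged peptide Ac-VKTGKR-AMC followed at 30 microM. Fluorescence was then recorded at 25 min and scaled against no-enzyme and no-inhibitor wells.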

[9] = tested on: Zika virus NS2B-NS3 protease (linked construct); assay: 384 well plate NINDS Rhodamine confirmatory qHTS for Zika virus inhibitors (AID 1347164);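 note: fluorescence from protease cleavage of Ac-LKRR-rhodamine 110 substrate; nearly all actives have a fitted effect of over 65% in size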; note: potency is the fitted concentration of half-maximal effect
Procedure, shortened: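 Fluorescence read at ex 485 nm/em 538 nm, 25 min after adding 10 microM Ac-LKRR-Rd substrate at room temperature in the dark; signal normalized to no-enzyme and no-inhibitor controls. Enzyme final 5, 30 or 60 nM; compounds, ~15 min preincubation.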

[10] = Vero cells viability qHTS for Zika virus inhibitors (AID 1347167)
Procedure, shortened: (§1)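 To flag cytotoxic protease inhibitors, viability is measured by ATP-dependent luminescence (CellTiter Glo) after cells attached overnight receive compound for 24 to 48 hours in DMEM with 4% FBS.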

[11] = HepG2 cells viability qHTS for Zika virus inhibitors (AID 1347168)
Procedure, shortened: as §1

[12] = Tertiary RLuc qRT-PCR qHTS assay for Zika virus inhibitors (AID 1347169); note: nearly all actives have a fitted effect of over 55% in size; note: potency is the fitted concentration of half-maximal effect
Procedure, shortened: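 Luminescence read-out: live-cell Renilla luciferase substrate applied to infected Vero cells, signal measured after 1-1.5 hrs. Cells had received compound before ZIKV-RLuc (Cambodian strain, MOI 1-2) infection and were incubated 48-72 hrs at 37 degrees C.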

[13] = tested on: Zika virus NS2B-NS3 protease (unlinked); assay: Optimization of GU AMC qHTS for Zika virus inhibitors: Unlinked NS2B-NS3 protease assay (AID 1347151); note: series mostly up to about 52 µM; nearly all actives have a fitted effect of over 80% in size
Procedure, shortened: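 Fluorescence read-out (340 nm ex / 450 nm em) of AMC peptide cleavage, taken immediately and after 15 min at room temperature (~20% conversion). Enzyme was the unlinked NS2B–NS3 complex at 25 nM in Tris pH 8.0 buffer.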

[14] = tested on: Zika virus NS2B-NS3 protease; assay: Primary screen GU AMC qHTS for Zika virus inhibitors (AID 1347154); note: nearly all actives have a fitted effect of over 70% in size
Procedure, shortened: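 Unlinked Zika NS2B hydrophilic domain/NS3 protease domain noncovalent complex (25 nM final) in 10 mM Tris-HCl pH 8.0, 0.01% Tween 20, with AMC peptide substrate. Fluorescence (ex 340, em 450 nm) change over 15 min, room temperature; percent inhibition fitted to 4-parameter Hill equation.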

Measured: Potency

CC(C)c1cccc2c(-c3ccccc3)cc(-c3ccc(-c4ccc(C(=O)O)cc4)[nH]3)nc12
inactive: [8] | [9] | [10] | [11]
active: [1] 44.1 µM | [2] 49.4 µM | [3] 1.97 µM | [4] 7.08 µM | [5] 3.55 µM | [6] 7.08 µM | [7] 2.21 µM

CCc1c(-c2ccccc2)c(-c2ccccc2)nn1-c1ccccc1-c1cccc(OCC(=O)O)c1
active: [1] 13.9 µM | [2] 27.8 µM | [3] 3.12 µM | [5] 6.31 µM | [6] 3.55 µM | [7] 3.12 µM | [8] 3.98 µM | [9] 2.51 µM
inactive: [10] | [11]

OC/C=C/C=C/[C@H]1Cc2cc(O)cc(O)c2O1
inactive: [6] | [12]
active: [3] 22.1 µM | [5] 39.8 µM | [7] 27.8 µM

C#CCN(Cc1cc2c(=O)[nH]c(C)nc2cc1Br)c1ccc(C(=O)NCc2cccnc2)cc1
inactive: [6]
active: [3] 44.1 µM | [5] 39.8 µM | [7] 31.2 µM

CC[C@]1(O)CC2CN(CCc3c([nH]c4ccccc34)[C@@](C(=O)OC)(c3cc4c(cc3OC)N(C)[C@H]3[C@@](O)(C(=O)OC)[C@H](OC(C)=O)[C@]5(CC)C=CCN6CC[C@]43[C@@H]65)C2)C1 (some centres not stated)
inactive: [13] | [6]

COc1ccc(CN2C(=O)C(=O)c3cc(S(=O)(=O)N4CCC[C@H]4COc4cccnc4)ccc32)cc1
inactive: [5]

C[C@]12C=C[C@@]3(CCC4[C@](C)(CO)CCC[C@@]4(C)C3CC1)C2 (some centres not stated)
active: [5] 22.4 µM

O=C(O)Cc1ccc2oc(-c3ccc(NC(=O)/C=C/c4ccc(Br)cc4)c(F)c3)nc2c1
active: [1] 15.6 µM | [2] 13.9 µM | [3] 3.12 µM | [5] 3.16 µM | [6] 3.16 µM | [7] 2.21 µM
not listed: [13] | [14]
inactive: all other assays above

COc1ccc(C(=O)n2c(C)c(Cc3cccc(O[C@@H](C)C(=O)O)c3)c3cc(OC(F)(F)F)ccc32)cc1
inactive: [9] | [10] | [11]
active: [1] 17.5 µM | [2] 22.1 µM | [3] 2.78 µM | [5] 3.16 µM | [7] 1.11 µM | [8] 12.6 µM

CC1(C)CC2=C3C=CC4C5(C)CCC(O)C(C)(C)C5CCC4(C)C3(C)CCC2(C)C(O)C1 (configuration not stated)
active: [3] 13.6 µM | [5] 15.8 µM | [6] 8.91 µM | [7] 10.8 µM
inactive: [4] | [10] | [11]

CC(C)[C@@H](CS(=O)(=O)C(C)C)N1C(=O)[C@@](C)(CC(=O)O)C[C@H](c2cccc(Cl)c2)[C@H]1c1ccc(Cl)cc1
active: [5] 28.2 µM

CC(C)[N+]1(C)C2CCC1CC(OC(=O)C(CO)c1ccccc1)C2 (configuration not stated)
inactive: [14] | [5] | [6]

O=C(N/N=C/c1ccc(O)c(O)c1)c1cc2ccccc2cc1O
active: [3] 2.32 µM | [6] 5.01 µM | [7] 6.55 µM | [8] 50.1 µM | [9] 0.447 µM | [12] 6.18 µM
inactive: [1] | [10] | [11]

O=C(Nc1ccc(S(=O)(=O)Nc2nccs2)cc1)C(c1ccccc1)c1ccccc1
inactive: [4] | [8] | [10] | [11]
active: [3] 6.98 µM | [5] 6.31 µM | [6] 7.08 µM | [7] 4.41 µM | [9] 50.1 µM | [12] 20.8 µM

O=C(O)c1c(O)c(-c2ccccc2)nc2ccccc12
inactive: [14]

CCCCCCOc1cc2c(cc1N(C)c1ncc(C(=O)O)cn1)C(C)(C)CCC2(C)C
active: [1] 31.2 µM | [2] 35 µM | [3] 6.98 µM | [5] 3.98 µM | [6] 7.94 µM | [7] 4.41 µM | [8] 8.91 µM | [9] 3.16 µM | [12] 20.8 µM
inactive: [10] | [11]

c1ccc(N2CCN(CCc3nn[nH]n3)CC2)cc1
inactive: [5]

C/C=C/C(O)C1OC(=O)CC1Nc1ccc(C(=O)O)cc1 (configuration not stated)
inactive: [5]

COc1c/c(=C2\C=c3ccccc3=N2)[nH]/c1=C\c1[nH]c(C)cc1C
inactive: [6]

CC1(C)CC[C@]2(C(=O)O[C@@H]3O[C@H](CO)[C@@H](O)[C@H](O)[C@H]3O)CC[C@]3(C)C(=CCC4[C@@]5(C)C[C@@H](O)[C@H](O)C(C)(C)C5[C@H](O)C[C@]43C)[C@@H]2[C@@H]1O (some centres not stated)
inactive: [5] | [6]

CCC(COC)n1nnc2c(Nc3ccc(OC)cc3C)nc(C)cc21 (configuration not stated)
inactive: [5] | [6]

NCCCNc1ccc(Nc2nccc(Nc3cc(C4CC4)[nH]n3)n2)cc1
inactive: [5] | [6]

COc1ccc(C2(O)c3ccccc3NC(=O)C2O)cc1 (configuration not stated)
inactive: [5] | [6]

C/C(=C\CCC(C)CCO)C(=O)O[C@@H]1[C@@H](O)[C@H](OC2OC=C(C(=O)O)C3CCC(C)(O)C23)O[C@H](CO)[C@H]1O (some centres not stated)
inactive: [6]
active: [5] 35.5 µM

C[C@@H]1O[C@@H](O[C@H]2[C@H](O)[C@@H](C(=O)O)O[C@@H](O[C@H]3CC[C@@]4(C)C(CC[C@]5(C)C4CC=C4C6CC(C)(C)CC[C@]6(C(=O)O)CC[C@]45C)C3(C)C)[C@@H]2O[C@@H]2OC[C@@H](O)[C@H](O)[C@H]2O)[C@H](O)[C@H](O)[C@H]1O (some centres not stated)
active: [5] 8.91 µM | [6] 3.1 µM
